High-throughput results deposited in PubChem by several laboratories.
Rows were chosen to be rich in hits. Some 2.3% of all compounds tested hit in one or more screens of this group.
aDG glyco act: increases alpha dystroglycan glycosylation; Pro5-aDG cells, alpha-DG glycosylation AlphaScreen (IIH6); 0% Pro5, 100% B10-LARGE cell signal; activation, % at 10 µM; hit rate 0.22% among 360,000; AID 624168;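 active means activation of at least 8% versus controls, or a plate z-score of at least 8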;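 further: Pro5 are CHO cells carrying HIG-tagged alpha-DG that lacks glycosylation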
Cardio protect: myocardial damage modulation in H9c2 cells; H9c2 cardiomyocytes, H2O2 injury protection, ATPLite, 2 h; hit rate 0.63% among 360,000; protection from H2O2 cell death, % at 20 µM;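 active means compounds giving at least 50% protection of heart cells from peroxide-induced death in the single-dose screen, raw or plate-pattern-corrected value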
FAS-TE inh: inhibitors of human fatty acid synthase thioesterase domain; recombinant FAS-TE, OMFH fluorogenic substrate, fluorescence endpoint; AID 602261; inhibition, % at 15 µM; hit rate 0.67% among 360,000; P49327;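 active means compounds whose normalised, plate-corrected inhibition of enzyme fluorescence in the single-dose primary screen is 50% or more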
Target sequence (P49327 whole entry, looked up, the tested form may be a part): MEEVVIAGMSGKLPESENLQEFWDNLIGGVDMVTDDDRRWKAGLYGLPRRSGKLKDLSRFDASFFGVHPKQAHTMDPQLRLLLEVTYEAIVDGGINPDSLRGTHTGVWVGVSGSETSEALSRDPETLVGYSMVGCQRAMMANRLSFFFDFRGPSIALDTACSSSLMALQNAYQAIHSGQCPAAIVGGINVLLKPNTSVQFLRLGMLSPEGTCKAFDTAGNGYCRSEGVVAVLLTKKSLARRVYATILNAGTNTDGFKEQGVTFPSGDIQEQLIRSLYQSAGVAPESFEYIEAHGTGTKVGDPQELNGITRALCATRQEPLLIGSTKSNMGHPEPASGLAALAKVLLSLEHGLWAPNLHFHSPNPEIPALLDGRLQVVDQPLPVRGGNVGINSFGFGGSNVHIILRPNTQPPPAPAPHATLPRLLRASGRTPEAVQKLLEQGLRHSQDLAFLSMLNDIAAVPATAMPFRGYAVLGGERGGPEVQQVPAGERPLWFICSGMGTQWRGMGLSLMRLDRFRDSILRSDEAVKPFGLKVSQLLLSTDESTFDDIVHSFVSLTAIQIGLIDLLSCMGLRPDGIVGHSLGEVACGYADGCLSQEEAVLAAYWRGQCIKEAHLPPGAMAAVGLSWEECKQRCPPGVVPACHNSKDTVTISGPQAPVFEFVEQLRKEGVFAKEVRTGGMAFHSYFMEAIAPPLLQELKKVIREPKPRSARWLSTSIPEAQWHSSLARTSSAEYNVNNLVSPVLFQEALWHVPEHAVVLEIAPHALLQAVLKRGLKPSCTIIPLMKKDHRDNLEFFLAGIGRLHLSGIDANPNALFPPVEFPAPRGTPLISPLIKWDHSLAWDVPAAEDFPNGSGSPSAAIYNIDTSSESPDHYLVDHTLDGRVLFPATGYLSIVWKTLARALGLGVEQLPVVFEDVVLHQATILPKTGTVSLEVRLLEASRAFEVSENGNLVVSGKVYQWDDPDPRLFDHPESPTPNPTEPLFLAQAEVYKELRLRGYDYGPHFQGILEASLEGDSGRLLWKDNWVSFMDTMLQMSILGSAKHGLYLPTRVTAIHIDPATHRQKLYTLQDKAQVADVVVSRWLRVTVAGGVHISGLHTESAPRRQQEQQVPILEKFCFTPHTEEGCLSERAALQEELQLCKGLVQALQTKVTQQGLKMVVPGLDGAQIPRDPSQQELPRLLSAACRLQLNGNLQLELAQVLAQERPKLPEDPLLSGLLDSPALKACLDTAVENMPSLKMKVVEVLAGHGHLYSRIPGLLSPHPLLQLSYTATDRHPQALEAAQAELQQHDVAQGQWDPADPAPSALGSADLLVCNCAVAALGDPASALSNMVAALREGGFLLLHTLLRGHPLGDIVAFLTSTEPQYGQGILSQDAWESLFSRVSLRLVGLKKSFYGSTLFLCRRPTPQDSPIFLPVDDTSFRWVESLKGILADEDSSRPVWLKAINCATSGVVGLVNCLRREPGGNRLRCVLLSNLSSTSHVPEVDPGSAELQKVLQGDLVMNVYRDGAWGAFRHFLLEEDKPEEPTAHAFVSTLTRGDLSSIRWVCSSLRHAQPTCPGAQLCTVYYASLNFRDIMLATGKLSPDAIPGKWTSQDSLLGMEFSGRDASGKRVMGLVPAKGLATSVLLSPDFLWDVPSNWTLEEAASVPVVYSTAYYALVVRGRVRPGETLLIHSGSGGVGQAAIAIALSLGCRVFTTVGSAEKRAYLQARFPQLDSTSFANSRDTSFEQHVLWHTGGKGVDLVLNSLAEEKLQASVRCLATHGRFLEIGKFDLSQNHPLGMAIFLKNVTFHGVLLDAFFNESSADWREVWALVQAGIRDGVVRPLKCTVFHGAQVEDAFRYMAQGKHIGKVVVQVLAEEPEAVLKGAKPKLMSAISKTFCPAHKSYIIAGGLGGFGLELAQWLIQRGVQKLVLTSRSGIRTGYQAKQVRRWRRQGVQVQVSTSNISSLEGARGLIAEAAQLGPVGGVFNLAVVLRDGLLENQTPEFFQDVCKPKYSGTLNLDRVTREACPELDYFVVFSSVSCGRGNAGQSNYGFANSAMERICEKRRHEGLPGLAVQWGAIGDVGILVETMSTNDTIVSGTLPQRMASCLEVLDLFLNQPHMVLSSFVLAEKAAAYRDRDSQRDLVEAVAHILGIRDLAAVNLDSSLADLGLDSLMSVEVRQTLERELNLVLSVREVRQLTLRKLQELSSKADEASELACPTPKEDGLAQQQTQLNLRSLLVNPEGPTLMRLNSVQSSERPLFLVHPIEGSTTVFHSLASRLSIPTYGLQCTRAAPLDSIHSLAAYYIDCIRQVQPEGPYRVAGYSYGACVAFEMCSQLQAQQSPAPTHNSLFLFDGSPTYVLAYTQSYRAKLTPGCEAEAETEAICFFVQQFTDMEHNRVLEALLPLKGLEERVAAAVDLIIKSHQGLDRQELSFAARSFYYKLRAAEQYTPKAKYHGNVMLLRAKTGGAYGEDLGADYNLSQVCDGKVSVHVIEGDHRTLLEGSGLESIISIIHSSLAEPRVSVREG
beta cell repl: inducers of beta-cell replication in MIN6 cells; MIN6 cells proliferation, ATPlite luminescence, 48 h; cells starved in 0.2% serum; 100% = growth in 10% serum; hit rate 0.29% among 330,000; AID 2380; proliferation, % at 10 µM;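 active means compounds whose signal lies at least 3.5 SD above the mean of all wells on their plate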
m-calpain inh: calpain II (pig) inhibition; purified calpain II, fluorogenic peptide substrate, 30 min; AID 1236; inhibition, % at 16 µM; hit rate 0.37% among 220,000;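 active means inhibition above about 50%, limit read from the data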
TAG inh: reduces triacylglycerol accumulation in H9c2 cells; Nile Red lipid (TAG) fluorescence; cells loaded with 200 µM oleic acid; inhibition, % at 12.5 µM; hit rate 0.66% among 230,000; AID 651582;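 active means pattern-corrected inhibition of lipid staining of at least 50% with the nuclear-stain viability signal not falling by more than 50%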
FAS-TE conf: FAS thioesterase (human) inhibition, confirmation; shares compounds with FAS-TE inh; recombinant FAS-TE, OMFH fluorogenic substrate, fluorescence; inhibition, % at 15 µM; hit rate 45% among 2,300; AID 624325;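 active means compounds inhibiting the enzyme by at least 50% at 15 µM in any one of the replicates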
Large screens that a line does not name were inactive (follow-up assays come after a bar, where shown).

O=C(COC(=O)C1CC1)Nc1nc(-c2ccc(F)c(F)c2)cs1	none (no result: m-calpain inh)
CC(C)c1onc(C(=O)Nc2cccc(O)c2)c1[N+](=O)[O-]	none
CCS(=O)(=O)c1ccc2oc(Nc3ccc(C(C)C)cc3)nc2c1	FAS-TE inh 52 | FAS-TE conf 47
Cc1ccc2nc(C(C)(C)C)c(Cc3ccccc3C(F)(F)F)n2c1	none (no result: beta cell repl, m-calpain inh, TAG inh)
CCOC(=O)N1CCC(N2C(=O)c3ccccc3C2Nc2cc(Cl)c(OC)cc2OC)CC1 (centres undefined)	none
O=C(NCc1ccco1)c1cc([N+](=O)[O-])ccc1N1CCCCC1	none (no result: TAG inh)
O=C1c2ccc(Cl)cc2S(=O)(=O)c2cccc(C(=O)N3CCN(c4ccc(Cl)cn4)CC3)c21	FAS-TE inh 59 (no result: m-calpain inh) | FAS-TE conf inactive
CCOC(=O)C1=C(C)N(C[C@@H]2CC[C@@H](Cc3ccc(-c4ccccc4)cc3)O2)C(=O)NC1c1ccc(C(F)(F)F)cc1 (some centres undefined)	none (no result: beta cell repl, m-calpain inh)
Nc1c(C(=O)c2ccccc2)oc2ccccc12	none
CC(C)Nc1nnc(SCC(=O)N2CCN(C(=O)c3ccco3)CC2)s1	none (no result: m-calpain inh)
CC(NC(=O)COC(=O)c1cc([N+](=O)[O-])ccc1N1CCOCC1)c1ccccc1 (centres undefined)	FAS-TE inh 73 (no result: m-calpain inh, TAG inh) | FAS-TE conf 85
CCOC(=O)c1ccc(NC(=O)CSc2nc(N3CCOCC3)nc(N3CCOCC3)n2)cc1	none (no result: m-calpain inh)
O=C(N/N=C\c1cc([N+](=O)[O-])ccc1N1CCOCC1)c1ccccn1	none
CCc1ccc(OCC(=O)N/N=C/c2cc([N+](=O)[O-])ccc2N2CCOCC2)cc1	FAS-TE inh 73 (no result: TAG inh) | FAS-TE conf inactive
Cc1cccc(S(=O)(=O)NC(=O)C2(C)CCN2C(=O)C/C=C/c2ccccc2)c1 (centres undefined)	none (no result: beta cell repl, m-calpain inh)
CCOc1ccc(NC(=O)CN(C)C(=O)c2cn(-c3ccccc3)nc2-c2cccs2)cc1OCC	none (no result: m-calpain inh)
O=C(CNCc1ccccc1)Nc1ccc(Cl)cc1	none (no result: m-calpain inh, TAG inh)
COc1ccc(NC2=Nc3ccccc3N3C2=Nc2c(c(C)nn2-c2ccc(C)cc2)C3c2cccnc2)cc1 (centres undefined)	FAS-TE inh 70 (no result: TAG inh) | FAS-TE conf inactive
CCCCn1nnnc1C1(C)CCC(=O)N1CCc1ccc(OC)c(OC)c1 (centres undefined)	none (no result: Cardio protect, beta cell repl, m-calpain inh, TAG inh)
COc1ccc(Cl)cc1NC(=O)C/C(C)=N/NC(=O)c1ccc(O)cc1	none (no result: m-calpain inh, TAG inh)
Cc1ccc(Cl)cc1N1CCN(C(c2ccc(C#N)cc2)c2nnnn2C2CCCC2)CC1 (centres undefined)	FAS-TE inh 69 (no result: TAG inh) | FAS-TE conf inactive
Cc1ccc(S(=O)(=O)N(C)C[C@@H]2OCCCC[C@H](C)Oc3ccc(NC(=O)Nc4ccc(F)cc4)cc3C(=O)N([C@H](C)CO)C[C@H]2C)cc1	FAS-TE inh 62 (no result: beta cell repl, m-calpain inh) | FAS-TE conf inactive
Cc1ccc(S(=O)(=O)N2CCN(C(=O)COC(=O)c3cc([N+](=O)[O-])ccc3NCCO)CC2)c(C)c1	FAS-TE inh 71 (no result: m-calpain inh) | FAS-TE conf 74
CCCCNC(=O)c1ccc(NC(=O)C2CCCO2)cc1 (centres undefined)	none
CC(C)Oc1ccc(F)cc1-c1cc(C(=O)NCc2cccs2)[nH]n1	none (no result: beta cell repl, m-calpain inh)
COc1cc(OC)c2c(-c3ccccc3)cc(=O)oc2c1C(CC(=O)N1CCN(c2ccccc2)CC1)c1ccc(N(C)C)cc1 (centres undefined)	FAS-TE inh 70 | FAS-TE conf inactive
O=C(OCc1csc(Nc2ccccc2)n1)c1ccc(Cl)cc1	FAS-TE inh 52 | FAS-TE conf inactive
Cc1ccc(S(=O)(=O)N2C[C@H]3C(=O)C[C@@H]4C(=O)N(c5ccccc5)C(=O)[C@@H]4[C@@H]3C[C@H]2c2cccs2)cc1	FAS-TE inh 70 (no result: beta cell repl, m-calpain inh, TAG inh) | FAS-TE conf inactive
O=[N+]([O-])c1ccc(S(=O)(=O)N/N=C/c2ccc3c(c2)OCO3)cc1	FAS-TE inh 72 (no result: m-calpain inh) | FAS-TE conf 74
CN1C[C@H](C(=O)N[C@]2(C)O[C@@]3(O)[C@@H]4CCCN4C(=O)[C@H](Cc4ccccc4)N3C2=O)CC2c3cccc4[nH]cc(c34)C[C@H]21 (some centres undefined)	FAS-TE inh 56 (no result: m-calpain inh) | FAS-TE conf 52
Cc1cccc(Nc2ncnc3ccc(Br)cc23)c1	none (no result: TAG inh)
O=C(CSc1nc2cc(Cl)ccc2c(=O)n1Cc1ccco1)Nc1ccc(S(=O)(=O)N2CCOCC2)cc1	FAS-TE inh 88 (no result: TAG inh) | FAS-TE conf inactive
CCNC(C(=O)c1c[nH]c2c(CC)cccc12)c1ccccc1 (centres undefined)	none (no result: m-calpain inh, TAG inh)
COc1ccc2[nH]c3c(c2c1)CCN1C(=O)C(CC(=O)NCCC2=CCCCC2)C[C@H](C(=O)N2CCOCC2)[C@@]31CCC1CCCC1 (some centres undefined)	FAS-TE inh 67 (no result: beta cell repl, m-calpain inh) | FAS-TE conf 69
COC(=O)N1C(=O)[C@](CC(C)C)(c2ccccc2)N1C(=O)OC	FAS-TE inh 85 (no result: beta cell repl, m-calpain inh) | FAS-TE conf 88
COc1ccc(COC(=O)c2cc([N+](=O)[O-])ccc2N2CCOCC2)cc1F	FAS-TE inh 54 (no result: m-calpain inh) | FAS-TE conf inactive
COC(=O)C(CCCCNC(=O)c1ccc([N+](=O)[O-])cc1)NC(=O)c1ccc([N+](=O)[O-])cc1 (centres undefined)	FAS-TE inh 50 (no result: TAG inh) | FAS-TE conf 52
CCN(CC)S(=O)(=O)c1ccc(C(=O)NNc2nc(-c3ccccc3)c3cc(Br)ccc3n2)cc1	FAS-TE inh 68 (no result: TAG inh) | FAS-TE conf inactive
CCN(CC)CCNc1ccc(CO)c2oc3cc(Cl)ccc3c(=O)c12	none (no result: beta cell repl, m-calpain inh)
COc1cccc(/C=N/NC(=O)CNC(=O)CCc2ccccc2)c1O	none
COc1ccc(-c2nn(-c3ccccc3)cc2/C=C/C(=O)O)cc1[N+](=O)[O-]	FAS-TE inh 53 | FAS-TE conf 62
O=C1c2ccccc2C(c2nnnn2-c2ccc3c(c2)OCCO3)N1CCc1ccccc1F (centres undefined)	none (no result: Cardio protect, beta cell repl, m-calpain inh, TAG inh)
COc1ccc(C2CC(c3cccs3)=NN2C(=O)CSc2nc(=O)n3cc(C)ccc3n2)cc1 (centres undefined)	FAS-TE inh 53 (no result: m-calpain inh) | FAS-TE conf inactive
Cn1cnc([N+](=O)[O-])c1Oc1cccc2ccccc12	none (no result: TAG inh)
CCCCn1c(=O)[nH]c(=O)c2c1nc(-c1ccccn1)n2CC	none (no result: m-calpain inh, TAG inh)
CN(CCO)c1cc(Sc2nc3ccccc3s2)c2nonc2c1[N+](=O)[O-]	FAS-TE inh 74 (no result: TAG inh) | FAS-TE conf 74
C/C(=N\NC(=O)c1nnn(-c2nonc2N)c1-c1ccc(Cl)c(Cl)c1)c1ccncc1	FAS-TE inh 55 (no result: m-calpain inh, TAG inh) | FAS-TE conf 56
CCCNC(=O)N1C[C@H](O)COC[C@H]2O[C@@H](CC(=O)N[C@@H]3CCN(Cc4ccccc4)C3)CC[C@@H]21	none (no result: Cardio protect, FAS-TE inh, beta cell repl, m-calpain inh, TAG inh)
